# Data reported in PubChem BioAssay (NCI).
# The panel holds about 83,000 compounds, 20% with a hit somewhere; the sample as a whole holds those more often.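 Results are percent growth after 48 hours of single-concentration exposure. 100 means growth as in untreated cells, lower positive values show inhibition; negative values down to -100 show cell death.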 A number with no mark means an inactive call. Active and inactive are the calls of the source. How the source made its calls: active means growth percent below 10; inactive means the rest.
# Test system: T-47D breast
# Assay: NCI-60 one-dose screen, 48 h (100 = growth as untreated, 0 = no growth, -100 = all killed)
# Details: 10 µM
row,SMILES,growth
1,CC(=O)NNc1ccc2nnc(-c3ccc(Br)cc3)n2n1,84.2%
2,O=C(Nc1ccc(I)cc1F)c1cc(-c2ccc(F)cc2F)ccc1O,-22.7% (active)
3,CS(=O)(=O)Nc1ccc(-c2ccc3c(c2)ncn3-c2ccc(NC(=O)Nc3ccc(Br)cc3)cc2)cc1,-8.48% (active)
4,Cc1ccc(NCC(=O)Nn2c(COc3ccccc3)nc3ccccc3c2=O)cc1,82.6%
5,C=CC(=O)Nc1ccc(C(=O)/C=C/c2ccc(N(C)CCF)cc2)c(O)c1,5.88% (active)
6,Cc1ccc(C(C)C)cc1NC(=O)c1ccccc1O,22%
7,Nc1nc(Nc2ccccc2)nn1Cc1c(Cl)cccc1Cl,15%
8,COc1ccc(-c2cc(-c3cc(C(=O)c4ccccc4)n4ccc(C)cc34)nc(N)c2C#N)cc1,65.1%
9,CC(=O)Oc1ccccc1C(=O)Oc1ccc(C(=O)/C=C/c2ccncc2)cc1,54.9%
10,CC1(C)CC[C@]23CC[C@]4(C)[C@H](CC[C@@H]5[C@@]6(C)CC[C@H](N)C(C)(C)[C@@H]6CC[C@]54C)[C@H]2[C@H]1OC3=O,-78.2% (active)
11,COc1ccc(/C=C/C(=O)c2ccc(S(=O)(=O)NCCNc3nc(Nc4ccc(F)cc4)nc(N(C)C)n3)cc2)cc1,18.4%
12,O=C(c1ccc(Cl)cc1)C1[C@H](c2ccccc2Br)[C@@H](c2ccccc2)NC12C(=O)Nc1ccc(Br)cc12 (some centres not stated),21.3%
13,COc1cnc2c(c1)C(=O)c1c-2n(CCCNC(C)C)c(=O)c2cc(OC)c(OC)cc12,36.2%
14,CC(=O)Nc1ccc(-n2cnc3cc(-c4ccc(NS(C)(=O)=O)cc4)ccc32)cc1,63.2%
15,CC[C@@]1(O)C(=O)OCc2c1cc1n(c2=O)Cc2c-1nc1cc(F)c(C)c3c1c2[C@@H](N)CC3,-3.93% (active)
16,COc1ccc2c(c1)N=C(C(=O)O)/C2=C/c1sc(Nc2ccc(O)cc2)nc1O,45.4%
17,COc1ccc(NC(=O)CSc2nnc(-c3ccc4nc(-c5ccc(Cl)cc5)[nH]c4c3)o2)cc1,96.7%
18,CC(=O)Nc1ccc(-c2cn(-c3cccc(C(=O)Nc4cc(CN5CCOCC5)cc(C(F)(F)F)c4)c3)nn2)cn1,-71.5% (active)
19,COc1ccc(-c2nc(Nc3ccccc3S(N)(=O)=O)c3ccccc3n2)cc1,35.7%

row,SMILES,growth
1,Cc1ccc(CSc2nc(-c3ccc(F)cc3)c(C#N)c(=O)[nH]2)cc1,86.5%
2,COc1cccc(COc2ccc(/C=C3\Oc4cc(O)ccc4C3=O)cc2)c1,44.3%
3,CC(=O)Nc1ccc(-n2cnc3cc(-c4ccc(O)cc4)ccc32)cc1F,29.9%
4,CC1CC(c2ccc(N(C)C)cc2)=NN1c1nc(O)c(C2=c3cc(Br)ccc3=NC2=O)s1 (configuration not stated),66.7%
5,CN1CCc2c(sc3ncnc(N/N=C/c4ccc5ccccc5c4)c23)C1,92.1%
6,O=C(Nc1ccc(Cl)c(C(F)(F)F)c1)c1cncc(C#Cc2cnc3ccc(N4CCOCC4)nn23)c1,1.27% (active)
7,O=C(N=Nc1c(O)[nH]c2ccc(Br)cc12)c1ccc2nc(-c3ccccc3)[nH]c2c1,-67.4% (active)
8,COc1cc(/C=C/C(=O)c2ccc(F)cc2)ccc1Oc1nc(Nc2ccc(F)cc2)nc(N(C)C)n1,28.5%
9,O=C1Nc2ccc(Cl)cc2/C1=C/c1cccc(OCc2ccccn2)c1,-2.11% (active)
10,Cc1cc(C(F)(F)F)ccc1C(=O)Nc1sc2c(c1C#N)CCC(=O)C2,-34% (active)
11,COc1ccc(C(=O)NC(=S)N2CCN(c3ncnc4c3cnn4-c3ccccc3)CC2)cc1,70.3%
12,Cn1cc(/C=N/Nc2ccnc3cc(Cl)ccc23)c2ccccc21,-60.9% (active)
13,COc1ccc(N(C)c2cc(C#N)nc3ccccc23)cc1N,20.8%
14,Cc1cc2nc3c4ccccc4n(CCO)c3nc2cc1C,73.5%
15,CCCn1c(=O)c2[nH]c(-c3ccc(OCc4nc5ccc(F)cc5[nH]4)cc3)nc2n(CCC)c1=O,-17.8% (active)
16,Cc1cc(=O)oc2cc(OCCCCOc3ccc(/C=C/C(=O)Nc4cccc(Cl)c4)cc3)ccc12,24.5%
17,CCOC(=O)c1sc(N/N=C(\C)c2ccc3c(c2)Nc2ccccc2S3)nc1C,8.5% (active)
18,Cc1nn(-c2ccccc2)c2ncn(CC(=O)N/N=C/c3c[nH]c4ccccc34)c(=O)c12,83.2%
